# Experimental data taken from PubChem BioAssay (NCATS).
# Several values for one entry are separate records, joined by “and”; a condition that tells them apart may be missing. Equal values may be shown once. Records with an inconclusive call do not appear. Where a call stands in place of a potency, no number is given. Unmarked numbers belong to inactive results. Activity calls are given as the source filed them. Unless noted, the call rests on the fitted dose curve; in most records, active means well fitted curve in the direction sought with a large enough effect; inconclusive means small, poorly fitted or top-dose-only effect, or another doubt; inactive means no such curve, though single readings can be large; an effect the other way counts as inactive or inconclusive.
# Columns and labels:
# [1] = target: Calcium and integrin-binding protein 1 (Homo sapiens) (UniProt Q99828); experiment: Primary qHTS for Identification of Calcium Integrin Binding Protein 1 (CIB1) Competitor (AID 1508620);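 further: GST tagged CIB1 binding a fluorescein labelled alphaIIb integrin peptide tracer; top concentration of the series differs between compounds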
# Calcium and integrin-binding protein 1 (Homo sapiens), sequence (Q99828 whole entry, looked up): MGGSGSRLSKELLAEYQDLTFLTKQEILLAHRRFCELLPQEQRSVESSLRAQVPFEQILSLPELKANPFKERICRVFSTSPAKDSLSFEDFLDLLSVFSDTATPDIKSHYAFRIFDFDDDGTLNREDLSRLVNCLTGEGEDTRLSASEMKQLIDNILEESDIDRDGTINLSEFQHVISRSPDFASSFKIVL
# How it was run: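 Fluorescence polarization competition: CIB1-GST (1 uM final) preincubated with compound 15 min at room temperature, then FITC-labeled alphaIIb peptide (100 nM final) added for another 15 min. Polarization read at Ex 480/Em 540.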
# [2] = A High-Content qHTS Against Drug Library for the Identification of Small Molecules that Inhibit DYT1 Early Onset Primary Dystonia-Associated Cell Pathology (AID 1645839; calls by dose curve; further: series mostly up to about 46 µM)
# How it was run: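 Readout: %pathology, the punctate EGFP-TorsinA distribution from imaging, as the primary channel and cell count as the toxicity counterscreen. HEK293 Flp-In cells expressing delE TorsinA were induced with tetracycline and treated with compound for 48 h.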
# [3] = target: Cytochrome P450 2D6 (Homo sapiens) (UniProt P10635); experiment: Cytochrome P450 family 2 subfamily D member 6 (CYP2D6) small molecule antagonists: luciferase biochemical (cell-free) qHTS assay (AID 1645840; active means well fitted curve in the direction sought with a large enough effect in the repeat runs; an effect the other way counts as inactive or inconclusive; further: nearly all actives have a fitted effect of over 55% in size; further: potency means the concentration at half of the fitted maximal effect)
# Cytochrome P450 2D6 (Homo sapiens), sequence (P10635 whole entry, looked up): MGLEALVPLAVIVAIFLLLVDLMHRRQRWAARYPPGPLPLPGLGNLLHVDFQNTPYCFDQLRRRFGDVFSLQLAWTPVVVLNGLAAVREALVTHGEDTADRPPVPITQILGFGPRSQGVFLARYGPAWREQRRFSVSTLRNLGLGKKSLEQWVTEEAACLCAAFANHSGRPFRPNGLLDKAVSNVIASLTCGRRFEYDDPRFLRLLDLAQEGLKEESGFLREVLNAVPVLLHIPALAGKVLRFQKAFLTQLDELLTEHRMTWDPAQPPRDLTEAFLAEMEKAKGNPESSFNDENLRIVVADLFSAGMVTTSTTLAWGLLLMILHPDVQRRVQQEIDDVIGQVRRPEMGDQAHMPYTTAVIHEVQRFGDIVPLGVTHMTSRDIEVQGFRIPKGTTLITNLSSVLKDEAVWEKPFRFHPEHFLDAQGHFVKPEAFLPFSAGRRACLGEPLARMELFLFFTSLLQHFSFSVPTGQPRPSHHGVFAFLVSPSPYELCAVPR
# How it was run: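 P450-Glo luminescent screen: recombinant CYP2D6 enzyme–proluciferin substrate mix preincubated with compound 10 min at room temperature, then NADPH regeneration added for 1 h at room temperature. Detection reagent added for 20 min; luciferin light read as relative luminescence units.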
# [4] = target: Cytochrome P450 2C9 (Homo sapiens) (UniProt P11712); experiment: Cytochrome P450 family 2 subfamily C member 9 (CYP2C9) small molecule antagonists: luciferase biochemical (cell-free) qHTS assay (AID 1645842; active means well fitted curve in the direction sought with a large enough effect in the repeat runs; an effect the other way counts as inactive or inconclusive; further: nearly all actives have a fitted effect of over 55% in size; further: potency means the concentration at half of the fitted maximal effect)
# Cytochrome P450 2C9 (Homo sapiens), sequence (P11712 whole entry, looked up): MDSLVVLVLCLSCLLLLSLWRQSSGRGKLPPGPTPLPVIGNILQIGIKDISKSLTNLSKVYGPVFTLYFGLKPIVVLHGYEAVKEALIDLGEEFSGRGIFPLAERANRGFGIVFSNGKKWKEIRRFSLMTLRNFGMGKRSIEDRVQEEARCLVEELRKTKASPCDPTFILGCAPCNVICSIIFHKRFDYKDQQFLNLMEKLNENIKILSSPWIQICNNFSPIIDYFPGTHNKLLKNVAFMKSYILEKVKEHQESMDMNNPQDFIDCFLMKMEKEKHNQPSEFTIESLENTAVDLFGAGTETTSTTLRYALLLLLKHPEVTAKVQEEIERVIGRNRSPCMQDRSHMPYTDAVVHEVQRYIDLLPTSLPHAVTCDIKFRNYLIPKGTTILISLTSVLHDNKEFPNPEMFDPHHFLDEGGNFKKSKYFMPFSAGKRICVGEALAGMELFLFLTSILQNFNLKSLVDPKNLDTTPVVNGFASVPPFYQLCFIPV
# How it was run: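 Luminescence, after 20 min with luciferin detection reagent, reflected CYP2C9 turnover during a 1 h NADPH-driven reaction at 37C. Enzyme-substrate mix contained 0.4% bovine serum albumin and was preincubated with compound 10 min at room temperature.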
# [5] = Primary qHTS for small molecule stabilizers of the endoplasmic reticulum resident proteome: Secreted ER Calcium Modulated Protein (SERCaMP) assay (AID 1508630)
# How it was run: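 GLuc-SERCaMP-expressing SH-SY5Y cells, pretreated 16 h with compound, are challenged with thapsigargin to empty ER calcium stores; after 4 h, coelenterazine is added directly to the medium and luminescence is imaged.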
# [6] = target: Cytochrome P450 3A4 (Homo sapiens) (UniProt P08684); experiment: Cytochrome P450 family 3 subfamily A member 4 (CYP3A4) small molecule antagonists: luciferase qHTS assay (AID 1645841; active means well fitted curve in the direction sought with a large enough effect in the repeat runs; an effect the other way counts as inactive or inconclusive; further: nearly all actives have a fitted effect of over 45% in size)
# Cytochrome P450 3A4 (Homo sapiens), sequence (P08684 whole entry, looked up): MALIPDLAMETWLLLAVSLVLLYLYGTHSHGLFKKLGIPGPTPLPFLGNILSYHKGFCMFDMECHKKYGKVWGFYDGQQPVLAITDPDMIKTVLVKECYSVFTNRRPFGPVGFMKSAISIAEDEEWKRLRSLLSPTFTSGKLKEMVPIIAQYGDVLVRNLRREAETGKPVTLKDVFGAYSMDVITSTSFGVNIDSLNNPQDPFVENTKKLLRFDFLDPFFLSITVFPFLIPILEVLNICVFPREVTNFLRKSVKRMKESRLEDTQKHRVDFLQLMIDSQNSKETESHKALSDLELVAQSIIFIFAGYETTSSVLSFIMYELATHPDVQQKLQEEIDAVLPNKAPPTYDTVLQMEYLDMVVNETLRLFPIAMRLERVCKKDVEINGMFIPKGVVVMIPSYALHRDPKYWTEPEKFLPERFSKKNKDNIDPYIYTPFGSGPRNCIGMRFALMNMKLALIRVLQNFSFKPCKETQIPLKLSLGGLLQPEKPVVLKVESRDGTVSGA
# How it was run: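 P450-Glo CYP3A4 enzyme with proluciferin substrate was preincubated with DMSO-dissolved compounds for 10 min at room temperature. NADPH regeneration solution started a 1 h reaction. Detection reagent stopped it, and luminescence was read after 20 min.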
# [7] = Confirmatory qHTS for small molecule stabilizers of the endoplasmic reticulum resident proteome: Secreted ER Calcium Modulated Protein (SERCaMP) assay (AID 1508628); further: potency means the concentration at half of the fitted maximal effect; nearly all actives have a fitted effect of over 40% in size
# How it was run: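 SH-SY5Y cells stably expressing GLuc-SERCaMP, treated 16 h with compound (primary 1.53, 7.67, 38.3 uM; confirmation 11 concentrations, up to 76.6 uM), then 100 nM thapsigargin for 4 h. Secreted Gaussia luciferase in medium read by coelenterazine luminescence.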
# [8] = Cell Viability qHTS for small molecule stabilizers of the endoplasmic reticulum resident proteome (AID 1508629); conditions: cell viability counter-screen, 100 nM thapsigargin for final 4 h;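 further: human SH-SY5Y neuroblastoma cells carrying the GLuc-SERCaMP reporter; compound exposure about 46 h in total before the viability read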
structure (smiles),measurement,setting,value
CN(C)CC/C=C1/c2ccccc2COc2ccc(CC(=O)O)cc21,Potency,[1],inactive
same,Potency,[2],inactive
same,Potency,[3],inactive
same,Potency,[4],inactive
O=C1OCCN1/N=C/c1ccc([N+](=O)[O-])o1,Potency,[1],inactive
same,Potency,[2],inactive
COc1ccc(OC)c(C(O)CNC(=O)CN)c1 (configuration not stated),Potency,[1],inactive
same,Potency,[2],inactive
same,Potency,[3],inactive
Cc1c(C)n(CCN(C)C)c2ccc(C(=O)OCCN(C)C)cc12,Potency,[1],inactive
same,Potency,[5],inactive
same,Potency,[3],inactive
same,Potency,[4],inactive
C#C[C@]1(O)CC[C@H]2[C@@H]3CCc4cc(OC5CCCC5)ccc4[C@H]3CC[C@@]21C,Potency,[1],inactive
same,Potency,[5],inactive
same,Potency,[3],inactive
same,Potency,[4],8.71 µM (active)
C[C@H]1[C@H](NC(=O)/C(=N/OC(C)(C)C(=O)O)c2csc(N)n2)C(=O)N1S(=O)(=O)O (stereo in doubt),Potency,[1],inactive
same,Potency,[2],inactive
same,Potency,[3],inactive
same,Potency,[4],inactive
CCOc1ccc(Cc2nccc3cc(OCC)c(OCC)cc23)cc1OCC,Potency,[1],inactive
same,Potency,[5],inactive
same,Potency,[4],1.74 µM (active)
CC(C)n1nc(-c2cc3cc(O)ccc3[nH]2)c2c(N)ncnc21,Potency,[1],inactive
same,Potency,[5],inactive
same,Potency,[3],13.5 µM (active)
same,Potency,[4],1.95 µM (active) and 1.51 µM (active)
COc1cc2c(cc1OC)C(C(C(=O)N(CCc1ccc(OC)c(OC)c1OC)CCc1ccc(OC)c(OC)c1OC)c1ccccc1)=NCC2 (configuration not stated),Potency,[1],inactive
same,Potency,[2],inactive
same,Potency,[3],12.3 µM (active)
same,Potency,[4],4.36 µM (active)
O=C(OCC(O)CO)c1ccccc1Nc1ccnc2cc(Cl)ccc12 (configuration not stated),Potency,[1],inactive
same,Potency,[5],inactive
same,Potency,[3],8.71 µM (active)
same,Potency,[4],5.49 µM (active)
Cc1ncc(CSSCc2cnc(C)c(O)c2CO)c(CO)c1O,Potency,[1],inactive
same,Potency,[2],inactive
same,Potency,[3],7.76 µM (active)
same,Potency,[4],6.17 µM (active)
COc1ccc(CCN2CCC(Nc3nc4ccccc4n3Cc3ccc(F)cc3)CC2)cc1,Potency,[1],inactive
same,Potency,[5],inactive
same,Potency,[3],6.17 µM (active)
same,Potency,[4],inactive
CN1CCC[C@@H]1c1cccnc1,Potency,[1],inactive
same,Potency,[2],inactive
same,Potency,[3],inactive
same,outcome,[6],inactive
CC(=O)N(O)CCCCCNC(=O)CCC(=O)N(O)CCCCCNC(=O)CCC(=O)N(O)CCCCCN,Potency,[1],inactive
same,Potency,[5],inactive
same,Potency,[3],inactive
same,Potency,[4],inactive
NC(=O)c1cc[n+](CC2=C(C(=O)[O-])N3C(=O)[C@@H](NC(=O)Cc4cccs4)[C@H]3SC2)cc1,Potency,[1],inactive
same,Potency,[2],inactive
same,Potency,[3],inactive
same,Potency,[4],inactive
C/C=C(/C(=C/C)c1ccc(O)cc1)c1ccc(O)cc1,Potency,[1],inactive
same,Potency,[5],inactive
same,Potency,[3],24.5 µM (active)
same,Potency,[4],17.4 µM (active)
CC(C)COC(=O)c1ccc(N)cc1,Potency,[1],inactive
same,Potency,[2],inactive
NC(=O)CC[C@@H]1NC(=O)[C@H](Cc2ccccc2)NC(=O)[C@H](Cc2ccc(O)cc2)NC(=O)CCSSC[C@@H](C(=O)N2CCC[C@H]2C(=O)N[C@@H](CCCN=C(N)N)C(=O)NCC(N)=O)NC(=O)[C@H](CC(N)=O)NC1=O,Potency,[1],inactive
same,Potency,[2],inactive
same,Potency,[3],inactive
same,Potency,[4],inactive
COc1cc(OC)cc(OC)c1,Potency,[1],inactive
same,Potency,[2],inactive
same,Potency,[3],inactive
same,Potency,[4],inactive
NC(=O)C(=O)N/N=C/c1ccc([N+](=O)[O-])o1,Potency,[1],inactive
same,Potency,[2],inactive
same,Potency,[3],6.17 µM (active)
same,Potency,[4],inactive
CNC(=O)CN(CCN(CCN(CC(=O)[O-])CC(=O)NC)CC(=O)[O-])CC(=O)[O-].O.[Gd+3],Potency,[1],inactive
same,Potency,[2],inactive
same,Potency,[3],inactive
same,outcome,[6],inactive
same,Potency,[4],inactive
CCCSS/C(CCO)=C(\C)N(C=O)Cc1cnc(C)nc1N,Potency,[1],inactive
same,Potency,[2],inactive
same,Potency,[3],inactive
same,Potency,[4],inactive
Cc1ccc(Nc2c(F)cccc2Cl)c(CC(=O)O)c1,Potency,[1],inactive
same,Potency,[2],inactive
OC[C@H]1O[C@@H](n2cnc3c(=S)nc[nH]c32)[C@H](O)[C@@H]1O,Potency,[1],inactive
same,Potency,[2],inactive
same,Potency,[3],inactive
same,Potency,[4],11 µM (active)
C#C[C@]1(OC(C)=O)CC[C@H]2[C@@H]3CCC4=C[C@@H](OC(C)=O)CC[C@@H]4[C@H]3CC[C@@]21C,Potency,[1],inactive
same,Potency,[5],inactive
same,Potency,[3],inactive
same,Potency,[4],13.6 µM (active)
Oc1c(Cl)cc(Cl)cc1Sc1cc(Cl)cc(Cl)c1O,Potency,[1],inactive
same,Potency,[5],inactive
same,Potency,[3],12 µM (active)
same,Potency,[4],6.01 µM (active)
COc1ccc(/C=C/C(=O)c2ccc(OC)cc2OC)cc1,Potency,[1],inactive
same,Potency,[5],inactive
same,Potency,[4],4.36 µM (active)
NC(CS)C(=O)O (configuration not stated),Potency,[1],inactive
same,Potency,[2],inactive
same,Potency,[3],inactive
same,Potency,[4],inactive
CC(Cc1ccccc1)(NC(=O)CN)c1ccccc1 (configuration not stated),Potency,[1],inactive
same,Potency,[2],inactive
COc1cccc(OC)c1C(=O)N[C@@H]1C(=O)N2[C@@H]1SC(C)(C)[C@@H]2C(=O)O,Potency,[1],inactive
same,Potency,[5],inactive
same,Potency,[4],inactive
O=C(OCCOCCO)c1ccccc1Nc1cccc(C(F)(F)F)c1,Potency,[1],inactive
same,Potency,[5],inactive
same,Potency,[3],27.5 µM (active)
same,Potency,[4],17.4 µM (active)
CN1CCCC(CC2c3ccccc3Sc3ccccc32)C1 (configuration not stated),Potency,[7],22.4 µM (active)
same,max response,[8],-16.7%
CC1=C(C(=O)OC(C)C)C(c2cccc([N+](=O)[O-])c2)C(C(=O)OC2CN(C(c3ccccc3)c3ccccc3)C2)=C(N)N1 (configuration not stated),Potency,[7],28.2 µM (active)
same,max response,[8],-0.744%
